CYP2C19 inhib = blocks human cytochrome P450 2C19 | P33261 | CYP2C19 Supersomes, luciferin-H EGE luminescence, 30 min | inhibition, % at 5 µM | 96,000 tested, 21% active;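 active = CYP2C19 inhibition above a set limit at 5 µM in the primary screen, cut at about 50% in these data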;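 note: plate controls were negative control wells for no effect and 2.5 mM tranylcypromine positive control for full effect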
Target sequence (P33261 whole entry, looked up): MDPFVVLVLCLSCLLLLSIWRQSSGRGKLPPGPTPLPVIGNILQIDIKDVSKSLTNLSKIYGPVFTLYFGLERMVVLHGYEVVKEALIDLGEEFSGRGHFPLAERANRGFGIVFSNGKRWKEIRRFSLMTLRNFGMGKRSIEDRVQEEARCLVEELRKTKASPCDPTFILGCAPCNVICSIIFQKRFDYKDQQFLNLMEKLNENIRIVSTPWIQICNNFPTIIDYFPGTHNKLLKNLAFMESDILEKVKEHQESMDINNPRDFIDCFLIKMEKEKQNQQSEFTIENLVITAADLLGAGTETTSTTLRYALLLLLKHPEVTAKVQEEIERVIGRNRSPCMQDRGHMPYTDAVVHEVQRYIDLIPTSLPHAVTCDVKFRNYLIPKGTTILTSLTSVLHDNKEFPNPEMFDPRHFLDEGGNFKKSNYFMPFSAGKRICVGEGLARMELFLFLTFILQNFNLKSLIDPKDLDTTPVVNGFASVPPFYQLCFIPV
CYP2C9 inhib = inhibitors of human CYP2C9. AID 777. CYP2C9 Supersomes, luciferin-H conversion, luminescence. inhibition, % at 5 µM. 96,000 tested, 20% active. P11712;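 active = blocking of liver enzyme CYP2C9 beyond about 50% at 5 µM, limit read from the data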
sEH act = soluble epoxide hydrolase (human) activation. P34913. purified human sEH enzymatic activity, activator screen. activation, % at 2 µM. 91,000 tested, 0.04% active. AID 717; in the data active = activation above about 37%
sEH inh = inhibitors of human soluble epoxide hydrolase; inhibition, % at 2 µM; P34913; recombinant human sEH enzymatic activity assay; AID 707; 91,000 tested, 0.34% active; in the data active = inhibition above about 80%
CYP2C19 activ = increases human CYP2C19 enzyme activity | activation factor at 5 µM | 96,000 tested, under 10 active | recombinant CYP2C19, luciferin-H EGE luminescence; stronger effect = higher value; 0 = fully inhibited enzyme, 1 = untreated enzyme | AID 1025;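 active = activation factor of at least 2 at 5 µM in the primary screen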;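 note: 0 = wells with 2.5 mM tranylcypromine and 1 = vehicle-only wells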
CYP2C9 activ = increases human cytochrome P450 2C9 activity; activation factor at 5 µM; recombinant CYP2C9, luciferin-H conversion, luminescence; stronger effect = higher value; factor 1 = untreated enzyme, 0 = blocked; 96,000 tested, 1.4% active; AID 1024;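 active = activation factor of 2 or more for CYP2C9 at a 5 µM dose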;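 note: 0 = sulfaphenazole-blocked wells and 1 = vehicle-only wells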
* marks the source's active call; other numbers are inactive results; . = no result given. In the library only some 27% were active in any assay of this set; here they are far more common.

SMILES	CYP2C19 inhib	CYP2C9 inhib	sEH act	sEH inh	CYP2C19 activ	CYP2C9 activ
COc1ccc(-c2cc(-c3ccc(Br)cc3)nc3ncnn23)cc1OC	-16.0	54.7*	4.0	-1.6	1.2	0.5
O=S(=O)(Nc1nc2ccccc2nc1NCC1CCCO1)c1cccs1 (stereo not given)	14.5	92.1*	-2.8	2.8	0.9	0.1
COc1ccc(OC)c(N(CC(=O)Nc2ccc3c(c2)OCO3)S(=O)(=O)c2ccccc2)c1	98.3*	100.0*	0.1	1.1	0	0
CCOc1ccc(N(CC(=O)Nc2ccccc2C(=O)NCc2ccco2)S(C)(=O)=O)cc1	22.7	70.3*	5.4	-3.0	0.8	0.3
FC(F)(F)c1ccc(-n2ccnc2)nc1	51.6*	37.7	2.0	0.1	0.5	0.6
COc1ccccc1CN(CC(=O)NCC1CCCO1)C(=O)CNS(=O)(=O)c1ccc(C)cc1 (stereo not given)	16.1	25.4	1.5	-2.0	0.8	0.7
CCn1c(SCC(=O)Nc2oc(-c3ccccc3)c(-c3ccccc3)c2C#N)nnc1-c1cc(OC)cc(OC)c1	58.6*	100.0*	5.0	-4.7	0.4	0
COc1cccc(NC(=O)CN(c2cccc(F)c2)S(C)(=O)=O)c1	26.3	29.9	-4.1	6.7	0.7	0.7
COc1ccccc1NS(=O)(=O)c1cc(C(=O)NCCN2CCOCC2)ccc1Cl	-7.2	-10.9	2.2	-1.2	1.1	1.1
COC(=O)c1cc(-c2c(C)nn(-c3ccccc3)c2C)n[nH]1	-5.0	-4.9	-6.8	11.7	1.1	1
Oc1ccccc1C(=S)N1CCCCCC1	52.2*	16.2	0.3	0.1	0.5	0.8
O=c1cc(NCc2ccco2)c2ccccc2o1	44.6	10.8	0.0	-1.8	0.6	0.9
CCOc1ccc(-c2nnn(CC(=O)Nc3cccc(OC)c3)n2)cc1OCC	45.9	19.6	3.2	-5.7	0.5	0.8
Cc1cc(C)n(-c2ccc(Cl)c(C(=O)Nc3ccc(-c4nnc5n4CCCCC5)cc3)n2)n1	17.9	14.6	.	.	0.8	0.9
O=C(CCNS(=O)(=O)c1ccc(Cl)cc1)NCc1cccnc1	44.1	23.7	-0.3	-1.5	0.6	0.8
CSc1ccc(Cn2nnc(C(=O)NCc3ccccc3)c2N)cc1	-18.3	16.7	0.1	-0.1	1.2	0.8
c1cn(CCCNC2=NCCCCC2)cn1	41.2	6.3	7.5	-9.0	0.6	0.9
COC(=O)c1ccc(Cn2cnc3c(cnn3-c3ccc(F)cc3)c2=O)o1	15.2	50.4*	.	.	0.8	0.5
C=CCN1C(=O)/C(=C2/Sc3ccccc3N2CCCS(=O)(=O)O)SC1=S	13.5	60.0*	.	.	0.9	0.4
O=C(c1cccn2c(=O)c3ccc(Cl)cc3nc12)N1CCN(Cc2ccc3c(c2)OCO3)CC1	18.9	70.5*	-1.3	-0.6	0.8	0.3
COc1ccc(/C=C/C(=O)Oc2cccc(/C=N/NC(=O)COc3c(C)cccc3C)c2)cc1	-0.2	49.1	-0.8	2.8	1	0.5
COc1ccccc1C1N(c2ccc(F)cc2)C(=O)C2CCCN21 (stereo not given)	-3.9	3.5	-5.4	5.9	1	1
CCOc1ccc2nc3c(cc2c1)CN(CCCO)C(=NCCOC)S3	67.1*	82.7*	-2.3	0.0	0.3	0.2
Nc1nc(CSc2nc3ccccc3[nH]2)cs1	75.7*	44.5	7.0	-6.6	0.2	0.6
O=C(Nc1ccccc1C(=O)O)c1ccc(Br)o1	-1.9	42.9	-5.1	6.3	1	0.6
SMILES	CYP2C19 inhib	CYP2C9 inhib	sEH act	sEH inh	CYP2C19 activ	CYP2C9 activ
O=c1cc(N2CCCC2)[nH]c(=O)n1-c1ccc(Cl)cc1	.	.	5.7	-2.3	.	.
Cc1ccccc1-c1nc(CS(=O)CC(=O)NCc2ccccc2)c(C)o1 (stereo not given)	78.4*	75.5*	.	.	0.2	0.2
Cc1cc(-c2n[nH]c(=S)o2)c(C)n1-c1ccccc1	6.5	24.8	9.5	-11.2	0.9	0.8
O=C1C2ON(c3ccccc3)C(c3ccccc3F)C2C(=O)N1c1ccccc1 (stereo not given)	-6.6	9.5	-10.8	8.4	1.1	0.9
CC(C)(C)c1ccc(OC(=O)Cn2c(C(F)(F)F)nc3ccccc32)cc1	9.3	16.3	-4.5	5.4	0.9	0.8
Cc1cccc(OCCn2c(S(=O)(=O)O)nc3ccccc32)c1	10.7	35.0	9.3	-9.6	0.9	0.7
O=C(CNC(=O)Cn1ccc2ccccc2c1=O)NCCCN1CCN(c2cccc(Cl)c2)CC1	10.4	10.3	11.4	-10.8	0.9	0.9
